{"source": "PubChem BioAssay (NCI)", "assay_in_all_cases": "NCI-60 one-dose screen, 48 h (100 = growth as untreated, 0 = no growth, -100 = all killed)", "key": {"[1]": {"tested_on": "UACC-62 melanoma", "conditions": "10 µM unless noted"}, "[2]": {"tested_on": "TK-10 renal", "conditions": "10 µM unless noted"}, "[3]": {"tested_on": "MCF7 breast", "conditions": "10 µM unless noted"}, "[4]": {"tested_on": "HL-60(TB) leukemia", "conditions": "10 µM unless noted"}, "[5]": {"tested_on": "NCI-H460 lung", "conditions": "10 µM unless noted"}, "[6]": {"tested_on": "786-0 renal", "conditions": "10 µM unless noted"}, "[7]": {"tested_on": "DU-145 prostate", "conditions": "10 µM unless noted"}, "[8]": {"tested_on": "MDA-MB-231 breast", "conditions": "10 µM unless noted"}, "[9]": {"tested_on": "SF-268 CNS", "conditions": "10 µM unless noted"}, "[10]": {"tested_on": "SF-539 CNS", "conditions": "10 µM unless noted"}, "[11]": {"tested_on": "HCT-15 colon", "conditions": "10 µM"}, "[12]": {"tested_on": "HT29 colon", "conditions": "10 µM unless noted"}, "[13]": {"tested_on": "SNB-19 CNS", "conditions": "10 µM unless noted"}, "[14]": {"tested_on": "SK-MEL-28 melanoma", "conditions": "10 µM unless noted"}, "[15]": {"tested_on": "SN12C renal", "conditions": "10 µM unless noted"}, "[16]": {"tested_on": "UO-31 renal", "conditions": "10 µM unless noted"}, "[17]": {"tested_on": "T-47D breast", "conditions": "10 µM unless noted"}, "[18]": {"tested_on": "MDA-MB-435 melanoma", "conditions": "10 µM unless noted"}, "[19]": {"tested_on": "SW-620 colon", "conditions": "10 µM unless noted"}, "[20]": {"tested_on": "KM12 colon", "conditions": "10 µM unless noted"}}, "note": "“And” between values parts separate entries of the source, which are not always exact repeats. Equal values may be shown once. The panel holds about 83,000 compounds, 20% with a hit somewhere; the sample as a whole holds those more often.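 The test compound was applied at a single concentration to cells in 96-well plates for 48 hours, and percent growth was recorded.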 The source made the active and inactive calls. Rule for the calls: active = growth percent below 10; inactive = the rest.", "data": [{"smiles": "O=C1NC(=O)C(CCC(=O)c2cccc3ccccc23)C(=O)N1", "values": [{"measurement": "growth", "setting": "[1]", "value": "77.1% [100 µM] (inactive) and 44.6% [100 µM] (inactive)"}, {"measurement": "growth", "setting": "[2]", "value": "106% [100 µM] (inactive) and 8.08% [100 µM] (active)"}, {"measurement": "growth", "setting": "[3]", "value": "91% [100 µM] (inactive) and 51.9% [100 µM] (inactive)"}]}, {"smiles": "CCN(CC)CCOC(=O)C(c1ccccc1)(c1ccccc1)C(C)C", "values": [{"measurement": "growth", "setting": "[4]", "value": "91.8% (inactive)"}]}, {"smiles": "COc1cc2c(cc1OC)-c1ccc3cc4c(cc3c1N(CCN(C)C)C2)OCO4", "values": [{"measurement": "growth", "setting": "[4]", "value": "-33.9% (active)"}]}, {"smiles": "COc1ccc(/C=C(\\C#N)c2cc(OC)c3c(c2)OCO3)cc1", "values": [{"measurement": "growth", "setting": "[4]", "value": "-1.4% (active)"}]}, {"smiles": "COc1ccc2c(/C=C3/C(=O)NC(=S)NC3C)cc(=O)oc2c1", "note": "(stereo not drawn)", "values": [{"measurement": "growth", "setting": "[4]", "value": "90.5% (inactive)"}]}, {"smiles": "NC(=O)CN1C(=O)C(Cc2ccccc2)N=C(c2cccc(O)c2)c2ccccc21", "note": "(stereo not drawn)", "values": [{"measurement": "growth", "setting": "[1]", "value": "97.8% [30 µM] (inactive)"}, {"measurement": "growth", "setting": "[2]", "value": "102% [30 µM] (inactive)"}, {"measurement": "growth", "setting": "[3]", "value": "96.4% [30 µM] (inactive)"}]}, {"smiles": "COc1ccc(/C=C2\\COc3ccc(O)cc3C2=O)c(OC)c1", "values": [{"measurement": "growth", "setting": "[4]", "value": "11.2% (inactive)"}]}, {"smiles": "CC12CC3OC(=O)C1COC14OC5(C2C1=O)C(O)(CCC1C4CC2OC24CC=CC(=O)C14C)C(=O)OC35C", "note": "(stereo not drawn)", "values": [{"measurement": "growth", "setting": "[1]", "value": "-79.6% [100 µM] (active) and -94.2% [100 µM] (active)"}, {"measurement": "growth", "setting": "[3]", "value": "-49.7% [100 µM] (active) and -85% [100 µM] (active)"}]}, {"smiles": "COc1cc(NCCCCCN=C(N)N)c2ncccc2c1", "values": [{"measurement": "growth", "setting": "[5]", "value": "65.9% (inactive)"}, {"measurement": "growth", "setting": "[6]", "value": "86.3% (inactive)"}, {"measurement": "growth", "setting": "[7]", "value": "103% (inactive)"}, {"measurement": "growth", "setting": "[8]", "value": "50.8% (inactive)"}, {"measurement": "growth", "setting": "[9]", "value": "3.28% (active)"}, {"measurement": "growth", "setting": "[10]", "value": "23.8% (inactive)"}, {"measurement": "growth", "setting": "[11]", "value": "99.2% (inactive)"}, {"measurement": "growth", "setting": "[12]", "value": "62.9% (inactive)"}, {"measurement": "growth", "setting": "[13]", "value": "37.5% (inactive)"}, {"measurement": "growth", "setting": "[1]", "value": "89.3% (inactive)"}, {"measurement": "growth", "setting": "[14]", "value": "89.7% (inactive)"}, {"measurement": "growth", "setting": "[15]", "value": "7.58% (active)"}, {"measurement": "growth", "setting": "[16]", "value": "83.9% (inactive)"}, {"measurement": "growth", "setting": "[4]", "value": "18.2% (inactive)"}, {"measurement": "growth", "setting": "[17]", "value": "11.8% (inactive)"}, {"measurement": "growth", "setting": "[18]", "value": "104% (inactive)"}, {"measurement": "growth", "setting": "[19]", "value": "58.9% (inactive)"}, {"measurement": "growth", "setting": "[3]", "value": "-51.1% (active)"}, {"measurement": "growth", "setting": "[20]", "value": "32.6% (inactive)"}]}, {"smiles": "CC(=O)/C(C)=N\\OC(=O)Nc1ccccc1", "values": [{"measurement": "growth", "setting": "[4]", "value": "102% (inactive)"}]}, {"smiles": "C[C@]12C[C@H](O)[C@H]3[C@@H](CCC4=CC(=O)CC[C@@]43C)[C@@H]1CC[C@@H]2O", "values": [{"measurement": "growth", "setting": "[5]", "value": "108% (inactive)"}, {"measurement": "growth", "setting": "[6]", "value": "107% (inactive)"}, {"measurement": "growth", "setting": "[7]", "value": "112% (inactive)"}, {"measurement": "growth", "setting": "[8]", "value": "103% (inactive)"}, {"measurement": "growth", "setting": "[9]", "value": "105% (inactive)"}, {"measurement": "growth", "setting": "[10]", "value": "99% (inactive)"}, {"measurement": "growth", "setting": "[11]", "value": "100% (inactive)"}, {"measurement": "growth", "setting": "[13]", "value": "104% (inactive)"}, {"measurement": "growth", "setting": "[1]", "value": "98.5% (inactive)"}, {"measurement": "growth", "setting": "[14]", "value": "106% (inactive)"}, {"measurement": "growth", "setting": "[15]", "value": "101% (inactive)"}, {"measurement": "growth", "setting": "[16]", "value": "77.7% (inactive)"}, {"measurement": "growth", "setting": "[4]", "value": "105% (inactive)"}, {"measurement": "growth", "setting": "[17]", "value": "105% (inactive)"}, {"measurement": "growth", "setting": "[18]", "value": "101% (inactive)"}, {"measurement": "growth", "setting": "[19]", "value": "107% (inactive)"}, {"measurement": "growth", "setting": "[3]", "value": "103% (inactive)"}, {"measurement": "growth", "setting": "[20]", "value": "105% (inactive)"}]}, {"smiles": "CC(C)(C)c1cc(C(=O)Nc2cc3ccccc3cc2C(=O)NCCN)cc(C(C)(C)C)c1", "values": [{"measurement": "growth", "setting": "[4]", "value": "-68.9% (active)"}]}, {"smiles": "O=C1Nc2ccccc2/C1=N/c1nc(-c2ccc(Cl)cc2)cs1", "values": [{"measurement": "growth", "setting": "[4]", "value": "7.82% (active)"}]}, {"smiles": "O=C(O)CCC1N=C(c2cccc(O)c2)c2ccccc2NC1=O", "note": "(stereo not drawn)", "values": [{"measurement": "growth", "setting": "[1]", "value": "88.5% [30 µM] (inactive)"}, {"measurement": "growth", "setting": "[3]", "value": "83.2% [30 µM] (inactive)"}]}, {"smiles": "N#C[Se]CCN1C(=O)C2C(C1=O)[C@H]1C=C[C@@H]2S1", "note": "(stereo partly drawn)", "values": [{"measurement": "growth", "setting": "[5]", "value": "2.86% (active)"}, {"measurement": "growth", "setting": "[6]", "value": "-30.5% (active)"}, {"measurement": "growth", "setting": "[7]", "value": "-33.3% (active)"}, {"measurement": "growth", "setting": "[8]", "value": "-40.5% (active)"}, {"measurement": "growth", "setting": "[9]", "value": "-45.2% (active)"}, {"measurement": "growth", "setting": "[10]", "value": "-70.5% (active)"}, {"measurement": "growth", "setting": "[11]", "value": "-4.75% (active)"}, {"measurement": "growth", "setting": "[12]", "value": "5.94% (active)"}, {"measurement": "growth", "setting": "[13]", "value": "-19.1% (active)"}, {"measurement": "growth", "setting": "[1]", "value": "18.9% (inactive)"}, {"measurement": "growth", "setting": "[14]", "value": "-19.2% (active)"}, {"measurement": "growth", "setting": "[15]", "value": "-18.8% (active)"}, {"measurement": "growth", "setting": "[16]", "value": "-90.7% (active)"}, {"measurement": "growth", "setting": "[2]", "value": "-65.3% (active)"}, {"measurement": "growth", "setting": "[4]", "value": "-48.1% (active)"}, {"measurement": "growth", "setting": "[17]", "value": "70.7% (inactive)"}, {"measurement": "growth", "setting": "[18]", "value": "-39.2% (active)"}, {"measurement": "growth", "setting": "[19]", "value": "42.9% (inactive)"}, {"measurement": "growth", "setting": "[3]", "value": "5.71% (active)"}, {"measurement": "growth", "setting": "[20]", "value": "15.2% (inactive)"}]}, {"smiles": "NCCCOc1cc(Cl)ccc1NC(=O)c1cc2ccccc2cc1OCCCN", "values": [{"measurement": "growth", "setting": "[4]", "value": "-73% (active)"}]}, {"smiles": "CC1SC(c2ccccc2O)N(NC(=O)CCC(=O)c2nc3ncccc3[nH]2)C1=O", "note": "(stereo not drawn)", "values": [{"measurement": "growth", "setting": "[4]", "value": "101% (inactive)"}]}, {"smiles": "C/C=C1\\CN2CCC34c5ccccc5N(C)C35OCC4(C(=O)OC)C1CC25", "note": "(stereo not drawn)", "values": [{"measurement": "growth", "setting": "[1]", "value": "82.9% [100 µM] (inactive) and -86% [100 µM] (active)"}, {"measurement": "growth", "setting": "[2]", "value": "80.6% [100 µM] (inactive) and 13.9% [100 µM] (inactive)"}, {"measurement": "growth", "setting": "[3]", "value": "77% [100 µM] (inactive) and -100% [100 µM] (active)"}]}, {"smiles": "O=C1C(Cc2ccccc2)N=C(c2cccc(O)c2)c2ccc(Cl)cc2N1CC1CC1", "note": "(stereo not drawn)", "values": [{"measurement": "growth", "setting": "[1]", "value": "94.1% [30 µM] (inactive)"}, {"measurement": "growth", "setting": "[2]", "value": "105% [30 µM] (inactive)"}, {"measurement": "growth", "setting": "[3]", "value": "76.3% [30 µM] (inactive)"}]}]}
